Data on 19 compounds can be found in the supplement of paper PMC11732987, “Enantioselective OTUD7B fragment discovery through chemoproteomics screening and high-throughput optimisation” (Communications Chemistry, 2025).

A number with no mark means an inactive call.

In the assay the target is T1, USP38 (UniProt Q8NB14).
T1 sequence (whole entry): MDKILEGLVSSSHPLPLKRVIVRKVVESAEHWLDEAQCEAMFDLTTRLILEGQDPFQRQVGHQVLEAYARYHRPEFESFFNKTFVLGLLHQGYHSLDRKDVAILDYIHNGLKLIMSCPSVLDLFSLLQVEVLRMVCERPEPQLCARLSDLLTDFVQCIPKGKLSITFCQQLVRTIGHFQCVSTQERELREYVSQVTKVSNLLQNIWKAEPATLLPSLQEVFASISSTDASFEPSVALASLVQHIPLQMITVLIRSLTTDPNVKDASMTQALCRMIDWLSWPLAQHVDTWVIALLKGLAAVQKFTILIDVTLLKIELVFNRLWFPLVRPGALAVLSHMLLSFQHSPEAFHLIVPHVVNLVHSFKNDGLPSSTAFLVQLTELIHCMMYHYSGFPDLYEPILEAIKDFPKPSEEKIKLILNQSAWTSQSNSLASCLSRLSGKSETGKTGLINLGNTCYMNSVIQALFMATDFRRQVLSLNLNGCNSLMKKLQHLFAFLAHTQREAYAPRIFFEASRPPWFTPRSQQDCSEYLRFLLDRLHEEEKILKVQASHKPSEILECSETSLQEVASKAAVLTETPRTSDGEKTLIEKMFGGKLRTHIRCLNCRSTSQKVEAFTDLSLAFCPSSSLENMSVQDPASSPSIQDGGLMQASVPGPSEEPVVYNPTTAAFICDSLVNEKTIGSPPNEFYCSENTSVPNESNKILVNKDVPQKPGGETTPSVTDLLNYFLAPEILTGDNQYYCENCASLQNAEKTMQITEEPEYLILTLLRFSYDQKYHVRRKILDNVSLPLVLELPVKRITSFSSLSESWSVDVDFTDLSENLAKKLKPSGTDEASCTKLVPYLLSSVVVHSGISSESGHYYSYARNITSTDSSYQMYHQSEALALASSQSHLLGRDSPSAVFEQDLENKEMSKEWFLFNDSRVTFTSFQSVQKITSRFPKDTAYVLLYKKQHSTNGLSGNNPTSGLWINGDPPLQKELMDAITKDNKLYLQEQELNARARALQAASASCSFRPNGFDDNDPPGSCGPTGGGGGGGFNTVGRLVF
Description: log2 ratio of Biotin-Ahx-Ub-VS probe labelling (fragment/DMSO); higher = less target engagement (more negative = stronger competition), active = hit call of the paper (q ≤ 0.05, log2 ratio ≤ -1). The following applies: compound concentration: 200 uM; treatment time: 3 h. How it is done: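 Competitive ABPP in HEK293T cell lysate. Lysates were treated with each chloroacetamide fragment at 200 µM for 3 h, then with Biotin-Ahx-Ub-VS (0.5 µM, 1 h), NeutrAvidin-enriched and analysed by diaPASEF LC-MS/MS. Protein LFQ was median-normalised; average log2 ratio is fragment/DMSO from an unpaired t-test (n=3 treated, n=44 DMSO). Hits: q ≤ 0.05, log2 ratio ≤ -1, unique peptides ≥ 2.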
As to `O=C(CCl)N1CCCC1=O`, the “log2 ratio of Biotin-Ahx-Ub-VS probe labelling” value (“log2 ratio” for short) is -0.1.

Take `N#CC1(NC(=O)CCl)CCCC1`: the “log2 ratio” value was -0.0299.

`CC(NC(=O)CCl)c1cccs1` (centres undefined): the “log2 ratio” value was -0.0174.

Regarding `O=C(CCl)NC(C1CC1)C1CC1`, the “log2 ratio” value was -0.124.

As for `Cc1ncsc1CNC(=O)CCl.Cl`, the “log2 ratio” value is 0.147.

Regarding `Cc1cc(NC(=O)CCl)no1`, the “log2 ratio” value is -0.139.

On to `O=C(CCl)NCC1CCC1`, for which the “log2 ratio” value was 0.000742.

As to `O=C(CCl)NCC1CCCO1` (centres undefined), the “log2 ratio” value was -0.00745.

As for `CC1CN(C(=O)CCl)CC(C)O1` (centres undefined), the “log2 ratio” value is -0.205.

As for `Cc1nnc(NC(=O)CCl)s1`, the “log2 ratio” value was -0.33.

As to `O=C(CCl)N1CCCCCCC1`, the “log2 ratio” value is -0.0744.

`CC1CCCCC1NC(=O)CCl` (centres undefined): the “log2 ratio” value is -0.0227.

Turning to `Cc1cccc(NC(=O)CCl)c1`, the “log2 ratio” value was -0.146.

In the case of `CC(C)CN(C(=O)CCl)C1CC1`, the “log2 ratio” value was 0.00725.

For the compound `O=C(CCl)Nc1cccc(Cl)c1`, the “log2 ratio” value was -0.568.

Turning to `CN(C(=O)CCl)C1CCCCC1`, the “log2 ratio” value was 0.0172.

In the case of `O=C(CCl)NCc1ccco1`, the “log2 ratio” value was -0.144.

`CC1CCCCN1C(=O)CCl` (centres undefined): the “log2 ratio” value is -0.196.

With `Cc1nc(NC(=O)CCl)sc1C`, the “log2 ratio” value was -0.00435.
